Measured values reported in the supplement of paper PMC6411743.
± gives the standard deviation of the averaged measurements. The full data set covers some 6,500 targets. This sample favours those with the largest changes.

Compound: Nc1ncnc2c1ncn2[C@@H]1O[C@H](COP(=O)(O)OP(=O)(O)OP(=O)(O)O)[C@@H](O)[C@H]1O [adenosine triphosphate]
Test: NP40-soluble protein abundance relative to vehicle (solubility fold change) (ratio); higher = more soluble protein in presence of ATP
Procedure, shortened: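 Across three independent experiments, values are fold changes against the detergent-processed vehicle for each replicate, based on vsn-normalised intensities. The samples were Jurkat crude lysate treated with eight concentrations (0.1 to 10 mM) for 10 min at room temperature and then 3 min at 37 °C. Lysate was solubilised with 0.8% NP40 and benzonase, ultracentrifuged, and the supernatant analysed by TMT-labelled LC-MS/MS.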

Sequence of UniProt Q12986 (Q12986 whole entry): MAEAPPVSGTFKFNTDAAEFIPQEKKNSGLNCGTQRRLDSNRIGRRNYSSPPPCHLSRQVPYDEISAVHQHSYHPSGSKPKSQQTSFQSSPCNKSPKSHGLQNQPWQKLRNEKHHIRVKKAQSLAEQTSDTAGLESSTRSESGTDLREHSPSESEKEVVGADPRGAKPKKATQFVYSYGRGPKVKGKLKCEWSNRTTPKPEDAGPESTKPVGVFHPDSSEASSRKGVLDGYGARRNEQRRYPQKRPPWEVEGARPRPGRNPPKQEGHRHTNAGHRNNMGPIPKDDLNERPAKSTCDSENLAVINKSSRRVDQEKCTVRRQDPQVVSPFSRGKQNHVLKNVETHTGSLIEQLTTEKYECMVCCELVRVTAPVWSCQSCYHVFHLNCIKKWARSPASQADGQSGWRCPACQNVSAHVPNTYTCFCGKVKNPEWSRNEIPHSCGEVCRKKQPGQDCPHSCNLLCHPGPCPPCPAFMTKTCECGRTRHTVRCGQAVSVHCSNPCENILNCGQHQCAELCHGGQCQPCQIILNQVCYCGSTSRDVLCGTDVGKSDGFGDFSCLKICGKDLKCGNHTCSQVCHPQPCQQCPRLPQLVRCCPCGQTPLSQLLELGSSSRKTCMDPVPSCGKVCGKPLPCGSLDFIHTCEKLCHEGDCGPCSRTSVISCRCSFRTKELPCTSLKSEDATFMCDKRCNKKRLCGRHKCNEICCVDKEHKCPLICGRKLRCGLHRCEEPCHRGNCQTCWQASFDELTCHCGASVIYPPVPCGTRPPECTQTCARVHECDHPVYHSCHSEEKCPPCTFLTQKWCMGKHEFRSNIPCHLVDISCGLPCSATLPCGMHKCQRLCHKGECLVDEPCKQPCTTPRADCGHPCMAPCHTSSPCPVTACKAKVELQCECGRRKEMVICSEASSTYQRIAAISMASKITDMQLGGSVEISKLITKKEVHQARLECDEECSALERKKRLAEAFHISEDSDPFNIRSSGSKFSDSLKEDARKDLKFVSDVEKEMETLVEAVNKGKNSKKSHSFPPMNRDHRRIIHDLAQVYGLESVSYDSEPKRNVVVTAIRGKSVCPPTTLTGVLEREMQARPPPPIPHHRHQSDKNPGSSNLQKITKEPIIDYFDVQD
Sequence of UniProt Q5T280 (Q5T280 whole entry): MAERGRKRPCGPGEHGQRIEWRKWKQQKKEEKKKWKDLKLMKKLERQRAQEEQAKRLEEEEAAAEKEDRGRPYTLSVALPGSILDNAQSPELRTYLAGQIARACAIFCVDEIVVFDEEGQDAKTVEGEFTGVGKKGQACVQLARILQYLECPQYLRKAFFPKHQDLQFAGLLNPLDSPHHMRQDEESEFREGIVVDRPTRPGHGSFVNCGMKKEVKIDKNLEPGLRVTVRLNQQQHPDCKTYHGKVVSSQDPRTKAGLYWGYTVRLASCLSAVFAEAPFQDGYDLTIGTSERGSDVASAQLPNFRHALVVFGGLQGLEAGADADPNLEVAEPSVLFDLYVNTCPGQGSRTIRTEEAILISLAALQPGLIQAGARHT
Sequence of UniProt Q2NKX8 (Q2NKX8 whole entry): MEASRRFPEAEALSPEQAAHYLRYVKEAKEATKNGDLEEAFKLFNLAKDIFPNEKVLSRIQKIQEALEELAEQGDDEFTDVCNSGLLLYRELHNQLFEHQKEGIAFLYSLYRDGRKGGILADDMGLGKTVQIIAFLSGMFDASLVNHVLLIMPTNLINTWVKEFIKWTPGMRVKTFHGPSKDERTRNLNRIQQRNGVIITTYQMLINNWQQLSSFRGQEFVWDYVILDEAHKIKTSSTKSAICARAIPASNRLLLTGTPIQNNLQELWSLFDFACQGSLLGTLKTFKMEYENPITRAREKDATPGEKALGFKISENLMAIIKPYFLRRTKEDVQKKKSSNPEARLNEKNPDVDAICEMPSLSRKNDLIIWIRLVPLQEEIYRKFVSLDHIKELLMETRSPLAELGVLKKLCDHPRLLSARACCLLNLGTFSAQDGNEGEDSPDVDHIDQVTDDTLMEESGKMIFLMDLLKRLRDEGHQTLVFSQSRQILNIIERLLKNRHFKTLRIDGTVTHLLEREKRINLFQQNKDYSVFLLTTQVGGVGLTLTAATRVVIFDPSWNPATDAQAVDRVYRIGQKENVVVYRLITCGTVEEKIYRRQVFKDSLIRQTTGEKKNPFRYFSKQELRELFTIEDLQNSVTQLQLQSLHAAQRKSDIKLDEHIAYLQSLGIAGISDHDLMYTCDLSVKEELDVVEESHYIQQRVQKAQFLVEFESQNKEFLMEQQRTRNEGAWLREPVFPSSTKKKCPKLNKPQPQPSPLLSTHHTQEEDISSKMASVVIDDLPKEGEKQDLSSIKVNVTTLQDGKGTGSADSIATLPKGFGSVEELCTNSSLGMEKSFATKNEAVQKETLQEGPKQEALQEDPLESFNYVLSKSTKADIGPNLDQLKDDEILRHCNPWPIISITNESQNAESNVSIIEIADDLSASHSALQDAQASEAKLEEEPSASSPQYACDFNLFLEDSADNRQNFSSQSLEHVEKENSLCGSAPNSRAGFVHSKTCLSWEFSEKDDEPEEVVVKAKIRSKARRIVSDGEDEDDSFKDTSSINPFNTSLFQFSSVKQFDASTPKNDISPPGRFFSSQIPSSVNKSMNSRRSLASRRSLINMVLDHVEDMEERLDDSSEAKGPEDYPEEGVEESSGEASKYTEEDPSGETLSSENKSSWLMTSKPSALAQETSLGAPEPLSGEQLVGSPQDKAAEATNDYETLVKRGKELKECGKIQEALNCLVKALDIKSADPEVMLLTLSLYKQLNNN
Sequence of UniProt Q15388 (Q15388 whole entry): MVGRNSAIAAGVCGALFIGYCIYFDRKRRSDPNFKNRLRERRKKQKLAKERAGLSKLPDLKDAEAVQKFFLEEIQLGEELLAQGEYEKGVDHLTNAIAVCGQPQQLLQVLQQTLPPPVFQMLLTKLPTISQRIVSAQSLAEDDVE
Sequence of UniProt Q8N684 (Q8N684 whole entry): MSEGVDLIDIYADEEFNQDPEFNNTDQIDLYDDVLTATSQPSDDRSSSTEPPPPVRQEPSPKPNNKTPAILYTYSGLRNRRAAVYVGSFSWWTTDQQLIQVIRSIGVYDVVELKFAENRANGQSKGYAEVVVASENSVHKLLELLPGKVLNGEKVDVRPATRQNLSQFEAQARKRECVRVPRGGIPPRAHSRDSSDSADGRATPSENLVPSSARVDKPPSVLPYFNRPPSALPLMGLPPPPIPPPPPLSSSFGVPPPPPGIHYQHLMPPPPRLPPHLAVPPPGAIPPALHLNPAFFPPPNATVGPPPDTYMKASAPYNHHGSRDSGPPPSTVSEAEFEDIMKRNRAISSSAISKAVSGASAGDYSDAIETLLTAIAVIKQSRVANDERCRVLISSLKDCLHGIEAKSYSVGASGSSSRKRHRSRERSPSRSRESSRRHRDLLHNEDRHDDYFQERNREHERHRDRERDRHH
Sequence of UniProt Q10567 (Q10567 whole entry): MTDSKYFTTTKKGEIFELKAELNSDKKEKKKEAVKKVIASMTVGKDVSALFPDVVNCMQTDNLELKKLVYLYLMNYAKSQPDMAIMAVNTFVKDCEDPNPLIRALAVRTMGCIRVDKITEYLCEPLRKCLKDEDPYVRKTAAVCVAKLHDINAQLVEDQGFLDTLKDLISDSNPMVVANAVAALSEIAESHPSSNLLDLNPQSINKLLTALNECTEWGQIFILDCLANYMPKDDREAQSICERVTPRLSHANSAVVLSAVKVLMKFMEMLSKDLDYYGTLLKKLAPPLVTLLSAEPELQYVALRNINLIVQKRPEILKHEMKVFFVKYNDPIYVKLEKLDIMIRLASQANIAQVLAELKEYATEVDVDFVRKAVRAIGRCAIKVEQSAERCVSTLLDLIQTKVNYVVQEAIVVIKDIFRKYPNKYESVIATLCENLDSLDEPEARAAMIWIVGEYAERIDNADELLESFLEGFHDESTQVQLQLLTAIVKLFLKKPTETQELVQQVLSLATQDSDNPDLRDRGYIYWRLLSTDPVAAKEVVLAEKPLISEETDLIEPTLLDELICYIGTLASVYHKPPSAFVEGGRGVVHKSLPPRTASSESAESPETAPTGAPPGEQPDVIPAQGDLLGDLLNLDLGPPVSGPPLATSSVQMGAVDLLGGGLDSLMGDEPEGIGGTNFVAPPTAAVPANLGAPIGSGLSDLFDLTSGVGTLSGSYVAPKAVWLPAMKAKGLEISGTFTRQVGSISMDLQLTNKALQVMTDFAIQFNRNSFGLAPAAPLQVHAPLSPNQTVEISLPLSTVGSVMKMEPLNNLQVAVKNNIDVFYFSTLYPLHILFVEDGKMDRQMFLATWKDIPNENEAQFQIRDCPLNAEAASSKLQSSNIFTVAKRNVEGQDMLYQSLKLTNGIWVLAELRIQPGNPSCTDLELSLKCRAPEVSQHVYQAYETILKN
Sequence of UniProt Q8IWZ8 (Q8IWZ8 whole entry): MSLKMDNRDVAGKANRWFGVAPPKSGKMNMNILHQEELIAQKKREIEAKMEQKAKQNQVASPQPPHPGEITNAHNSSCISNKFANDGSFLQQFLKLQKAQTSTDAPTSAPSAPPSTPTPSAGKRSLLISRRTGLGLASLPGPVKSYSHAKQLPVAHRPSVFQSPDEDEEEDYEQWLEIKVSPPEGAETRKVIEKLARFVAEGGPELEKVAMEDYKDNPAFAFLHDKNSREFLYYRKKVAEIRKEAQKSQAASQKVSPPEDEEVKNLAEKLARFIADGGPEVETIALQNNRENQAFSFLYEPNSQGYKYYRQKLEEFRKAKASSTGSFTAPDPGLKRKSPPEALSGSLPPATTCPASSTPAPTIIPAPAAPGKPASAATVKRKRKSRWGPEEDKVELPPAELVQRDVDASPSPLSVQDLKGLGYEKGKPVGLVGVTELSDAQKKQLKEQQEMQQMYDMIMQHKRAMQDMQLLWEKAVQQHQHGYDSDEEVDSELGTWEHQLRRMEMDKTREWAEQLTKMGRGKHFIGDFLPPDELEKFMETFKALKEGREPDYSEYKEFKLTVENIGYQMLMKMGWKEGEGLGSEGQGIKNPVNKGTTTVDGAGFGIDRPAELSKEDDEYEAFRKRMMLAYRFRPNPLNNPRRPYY

Target	NP40-soluble protein abundance (concentration: 1mM)	NP40-soluble protein abundance (concentration: 2mM)	NP40-soluble protein abundance (concentration: 4mM)	NP40-soluble protein abundance (concentration: 6mM)	NP40-soluble protein abundance (concentration: 8mM)	NP40-soluble protein abundance (concentration: 10mM)
UniProt Q8IWZ8	1.03 ± 0.036	1.05 ± 0.037	1.08 ± 0.034	1.11 ± 0.068	1.11 ± 0.051	1.09 ± 0.037
NDUFAF2 (UniProt Q8N183)	0.927 ± 0.11	0.916 ± 0.046	0.934 ± 0.093	0.906 ± 0.046	0.959 ± 0.062	0.848 ± 0.12
NFX1 (UniProt Q12986)	1.07 ± 0.08	1.21 ± 0.042	1.34 ± 0.041	1.46 ± 0.046	1.62 ± 0.031	1.66 ± 0.11
UniProt Q10567|Q10567-2|Q10567-3	0.9721 ± 0.0088	0.973 ± 0.015	0.922 ± 0.022	0.964 ± 0.013	0.951 ± 0.0014	0.934 ± 0.024
ERCC6L (UniProt Q2NKX8)	0.999 ± 0.024	0.986 ± 0.026	0.971 ± 0.024	0.999 ± 0.033	0.966 ± 0.0079	0.978 ± 0.017
UniProt Q8N684|Q8N684-2|Q8N684-3	1.51 ± 0.076	1.61 ± 0.016	1.75 ± 0.065	1.81 ± 0.081	1.82 ± 0.055	1.83 ± 0.032
FADD (UniProt Q13158)	1.1 ± 0.14	1.05 ± 0.05	1.06 ± 0.11	1.05 ± 0.046	1.06 ± 0.13	0.969 ± 0.11
C6ORF134 (UniProt Q5SQI0)	0.975 ± 0.073	0.98 ± 0.089	0.981 ± 0.064	0.999 ± 0.09	0.983 ± 0.029	0.998 ± 0.04
UniProt Q5T280	1.03 ± 0.085	1.08 ± 0.077	1.23 ± 0.12	1.47 ± 0.17	1.52 ± 0.21	1.83 ± 0.22
FLCN (UniProt Q8NFG4)	1.02 ± 0.056	1 ± 0.037	1.05 ± 0.066	0.988 ± 0.058	0.977 ± 0.07	0.974 ± 0.033
RNF20 (UniProt Q5VTR2)	0.962 ± 0.05	0.961 ± 0.02	0.935 ± 0.024	0.997 ± 0.041	0.935 ± 0.019	0.933 ± 0.017
UniProt Q8IY17|Q8IY17-3|Q8IY17-4|Q8IY17-2	1.05 ± 0.056	1.05 ± 0.033	1.028 ± 0.0096	1.01 ± 0.051	1.04 ± 0.04	1.06 ± 0.036
TOMM20 (UniProt Q15388)	0.921 ± 0.086	0.896 ± 0.044	0.903 ± 0.11	0.886 ± 0.041	0.8947 ± 0.0073	0.803 ± 0.21
ZDHHC17 (UniProt Q8IUH5)	1.08 ± 0.056	0.997 ± 0.021	1.11 ± 0.082	1.02 ± 0.058	1.09 ± 0.063	1.08 ± 0.033
UniProt Q13137|Q13137-3|Q13137-4|Q13137-5|H0YBP4	0.962 ± 0.033	0.968 ± 0.032	0.9319 ± 0.0066	0.986 ± 0.03	0.941 ± 0.012	0.948 ± 0.026
